Measured values reported in PubChem BioAssay (Tox21).
Results filed as inconclusive are left out. The source made the active and inactive calls. Calls follow the shape of the dose curve; as a rule, active = well fitted curve in the direction sought with a large enough effect in the repeat runs; inconclusive = weak or mixed curves; inactive = no such curve, though single readings can be large; an effect the other way counts as inactive or inconclusive.

Experiments:
[1] = A CellTox Green Cytotoxicity Assay to monitor cytotoxicity in HEK293 cells - 40 hour (AID 1224871); also: nearly all actives have a fitted effect of over 45% in size
How it was run: (§1)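 Dead-cell fluorescence measured kinetically: asymmetric cyanine dye, HEK293, 600 cells/well, 5 h settle, 23 nL cpd/DMSO, 37 C, reads 0–40 h every 8 h.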

[2] = qHTS RealTime-Glo MT Cell Viability Assay in HEK293 cells - 16 hour (AID 1224872); also: top concentration of the series differs between compounds; nearly all actives have a fitted effect of over 50% in size
How it was run: (§2)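 Tox21 10K qHTS, HEK293, 600 cells/well, RealTime-Glo reagent co-dispensed with cells; 5 h preincubation, compound by pintool, 37 C, luminescence at 0–40 h.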

[3] = qHTS RealTime-Glo MT Cell Viability Assay in HepG2 cells - 8 hour (AID 1224873); also: nearly all actives have a fitted effect of over 55% in size
How it was run: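 HepG2 cells mixed with RealTime-Glo MT reagents (NanoLuc plus cell-permeant prosubstrate) were seeded at 600 cells/well, incubated 5 h at 37 C/5% CO2, then pinned with compounds in DMSO; nonlytic luminescence tracked viability during 40 h treatment.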

[4] = qHTS RealTime-Glo MT Cell Viability Assay in HEK293 cells - 40 hour (AID 1224874); conditions: RealTime-Glo luminescence; max response: hits give low values; also: nearly all actives have a fitted effect of over 50% in size
How it was run: (§3)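 600 HEK293 cells per well, dispensed already mixed with RealTime-Glo MT reagents. Compound dosing came 5 h later. The same wells were read for luminescence at 0, 8, 16, 24, 32 and 40 h of exposure at 37 C.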

[5] = A CellTox Green Cytotoxicity Assay to monitor cytotoxicity in HEK293 cells - 24 hour (AID 1224875); also: series mostly up to about 77 µM; nearly all actives have a fitted effect of over 45% in size
How it was run: as §1

[6] = A CellTox Green Cytotoxicity Assay to monitor cytotoxicity in HepG2 cells - 16 hour (AID 1224876); also: nearly all actives have a fitted effect of over 45% in size
How it was run: (§4)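 First, HepG2 cells (600/well) mixed with reagent were plated; second, after 5 h at 37 C they received compounds via pintool; third, fluorescence was measured at 0 h through 40 h at 8 h intervals.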

[7] = qHTS RealTime-Glo MT Cell Viability Assay in HepG2 cells - 32 hour (AID 1224877); also: nearly all actives have a fitted effect of over 55% in size
How it was run: (§5)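 Cells + NanoLuc/prosubstrate dispensed (600 cells/well) → 5 h at 37 C/5% CO2 → compounds in DMSO transferred → 40 h incubation at 37 C, luminescence read at 0, 8, 16, 24, 32, 40 h.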

[8] = A CellTox Green Cytotoxicity Assay to monitor cytotoxicity in HepG2 cells - 24 hour (AID 1224878); also: nearly all actives have a fitted effect of over 45% in size
How it was run: as §4

[9] = qHTS RealTime-Glo MT Cell Viability Assay in HEK293 cells - 0 hour (AID 1224880)
How it was run: as §3

[10] = A CellTox Green Cytotoxicity Assay to monitor cytotoxicity in HEK293 cells - 32 hour (AID 1224881); also: nearly all actives have a fitted effect of over 40% in size
How it was run: as §1

[11] = A CellTox Green Cytotoxicity Assay to monitor cytotoxicity in HepG2 cells - 0 hour (AID 1224882); also: nearly all actives have a fitted effect of over 35% in size
How it was run: as §4

[12] = A CellTox Green Cytotoxicity Assay to monitor cytotoxicity in HepG2 cells - 32 hour (AID 1224883); also: nearly all actives have a fitted effect of over 50% in size
How it was run: as §4

[13] = A CellTox Green Cytotoxicity Assay to monitor cytotoxicity in HEK293 cells - 8 hour (AID 1224884); also: nearly all actives have a fitted effect of over 35% in size
How it was run: as §1

[14] = qHTS RealTime-Glo MT Cell Viability Assay in HepG2 cells - 16 hour (AID 1224885); also: nearly all actives have a fitted effect of over 50% in size
How it was run: as §5

[15] = qHTS RealTime-Glo MT Cell Viability Assay in HEK293 cells - 24 hour (AID 1224886)
How it was run: as §2

[16] = qHTS RealTime-Glo MT Cell Viability Assay in HEK293 cells - 8 hour (AID 1224887)
How it was run: as §3

[17] = A CellTox Green Cytotoxicity Assay to monitor cytotoxicity in HEK293 cells - 16 hour (AID 1224888); also: nearly all actives have a fitted effect of over 35% in size
How it was run: as §1

[18] = qHTS RealTime-Glo MT Cell Viability Assay in HepG2 cells - 0 hour (AID 1224889); also: nearly all actives have a fitted effect of over 50% in size
How it was run: as §5

[19] = A CellTox Green Cytotoxicity Assay to monitor cytotoxicity in HepG2 cells - 8 hour (AID 1224890); also: nearly all actives have a fitted effect of over 45% in size
How it was run: as §4

[20] = A CellTox Green Cytotoxicity Assay to monitor cytotoxicity in HepG2 cells - 40 hour (AID 1224879); also: nearly all actives have a fitted effect of over 40% in size; also: potency is read from the fitted curve at half-maximal effect
How it was run: as §4
% is scaled to controls: 0 for no effect and ±100 for the full control effect.

OCCN(CCO)c1ccccc1
inactive: Potency [1] | Potency [2] | outcome [3] | max response [4] 1.89% | Potency [5] | Potency [6] | Potency [7] | Potency [8] | outcome [9] | Potency [10] | Potency [11] | Potency [12] | Potency [13] | outcome [14] | Potency [15] | Potency [16] | Potency [17] | Potency [18] | Potency [19]

OCc1ccccc1O
inactive: Potency [1] | Potency [2] | outcome [3] | max response [4] -16.1% | Potency [5] | Potency [6] | Potency [7] | Potency [8] | outcome [9] | Potency [10] | Potency [11] | Potency [12] | Potency [13] | outcome [14] | Potency [15] | Potency [16] | Potency [17] | Potency [18] | Potency [19]

C=CC1CO1 (centres undefined)
inactive: Potency [1] | Potency [2] | outcome [3] | max response [4] 6.13% | Potency [5] | Potency [6] | Potency [7] | Potency [8] | outcome [9] | Potency [10] | Potency [11] | Potency [12] | Potency [13] | outcome [14] | Potency [15] | Potency [16] | Potency [17] | Potency [18] | Potency [19]

CCN(CC)CCOc1ccc(Cc2ccccc2)cc1
inactive: Potency [1] | Potency [2] | outcome [3] | Potency [5] | Potency [7] | outcome [9] | Potency [10] | Potency [11] | Potency [13] | outcome [14] | Potency [16] | Potency [17] | Potency [18] | Potency [19]
active: Potency [20] 26.8 µM

CCc1nnc(NS(=O)(=O)c2ccc(N)cc2)s1
inactive: Potency [1] | Potency [2] | outcome [3] | max response [4] 6.63% | Potency [6] | Potency [7] | Potency [8] | Potency [20] | outcome [9] | Potency [10] | Potency [11] | Potency [12] | Potency [13] | outcome [14] | Potency [15] | Potency [16] | Potency [17] | Potency [18] | Potency [19]

CC1=C(CC(=O)O)c2cc(F)ccc2/C1=C\c1ccc(S(C)(=O)=O)cc1
inactive: Potency [1] | Potency [2] | outcome [3] | max response [4] 8.4% | Potency [6] | Potency [7] | Potency [8] | Potency [20] | outcome [9] | Potency [10] | Potency [11] | Potency [12] | outcome [14] | Potency [15] | Potency [16] | Potency [17] | Potency [18] | Potency [19]

O=S(=O)(O)C(F)(F)F
inactive: Potency [1] | Potency [2] | outcome [3] | max response [4] 7.92% | Potency [6] | Potency [7] | Potency [8] | Potency [20] | outcome [9] | Potency [10] | Potency [11] | Potency [12] | Potency [13] | outcome [14] | Potency [15] | Potency [17] | Potency [18] | Potency [19]

CCOC(=O)c1cc(=O)c2c(OCC(COc3cccc4oc(C(=O)OCC)cc(=O)c34)OC(=O)[C@@H](N)CCCCN)cccc2o1
inactive: Potency [1] | Potency [2] | outcome [3] | max response [4] 3.47% | Potency [6] | Potency [7] | Potency [8] | Potency [20] | outcome [9] | Potency [10] | Potency [11] | Potency [12] | Potency [13] | outcome [14] | Potency [15] | Potency [16] | Potency [17] | Potency [18] | Potency [19]

c1ccc(CN(CC2=NCCN2)c2ccccc2)cc1
inactive: Potency [1] | Potency [2] | outcome [3] | max response [4] -19.9% | Potency [6] | Potency [7] | Potency [8] | Potency [20] | outcome [9] | Potency [10] | Potency [11] | Potency [12] | Potency [13] | Potency [15] | Potency [16] | Potency [17] | Potency [18] | Potency [19]

O=C(O[C@@H](C(=O)O)[C@@H](OC(=O)c1ccccc1)C(=O)O)c1ccccc1
inactive: Potency [1] | Potency [2] | outcome [3] | Potency [5] | Potency [6] | Potency [7] | Potency [8] | outcome [9] | Potency [10] | Potency [11] | Potency [12] | Potency [13] | outcome [14] | Potency [15] | Potency [16] | Potency [17] | Potency [18]

NS(=O)(=O)c1cc(-c2nn[nH]n2)c(NCc2cccs2)cc1Cl
inactive: Potency [1] | Potency [2] | outcome [3] | max response [4] -3.29% | Potency [6] | Potency [7] | Potency [8] | Potency [20] | outcome [9] | Potency [10] | Potency [11] | Potency [12] | Potency [13] | outcome [14] | Potency [15] | Potency [16] | Potency [17] | Potency [18] | Potency [19]

C[C@]12C(=O)OC(=O)[C@H]1[C@H]1C=C[C@@H]2C1
inactive: Potency [1] | Potency [2] | outcome [3] | max response [4] 10.7% | Potency [6] | Potency [7] | Potency [8] | Potency [20] | outcome [9] | Potency [10] | Potency [11] | Potency [12] | Potency [13] | outcome [14] | Potency [15] | Potency [16] | Potency [17] | Potency [18]

OCC(CBr)(CBr)CBr
inactive: Potency [1] | Potency [2] | outcome [3] | Potency [5] | Potency [6] | Potency [7] | Potency [8] | outcome [9] | Potency [10] | Potency [11] | Potency [12] | Potency [15] | Potency [16] | Potency [17] | Potency [18]

O=Cc1ccc(F)c(Br)c1
inactive: Potency [1] | Potency [2] | outcome [3] | max response [4] 3.83% | Potency [6] | Potency [7] | Potency [8] | Potency [20] | outcome [9] | Potency [10] | Potency [11] | Potency [12] | outcome [14] | Potency [15] | Potency [16] | Potency [17] | Potency [18] | Potency [19]

CN(C)CCOc1ccccc1Cc1ccccc1
inactive: Potency [1] | Potency [2] | outcome [3] | Potency [5] | Potency [7] | outcome [9] | Potency [10] | Potency [13] | outcome [14] | Potency [15] | Potency [16] | Potency [17] | Potency [18]
